# In PubChem BioAssay AID1159580 (chemical genetic matrix, 2015):
# Among all 5,500 compounds or so, about 2,000 (36%) were called active. Roughly 18% stayed inconclusive and do not appear here. This is one part of the list. A number with no mark means an inactive call. Cut-off read from the data, not from the text of the source: active = normalized growth mostly below about 0.91 (no sharp cut-off); inconclusive = no clear call, values can overlap the other calls; inactive = mostly above about 0.92.
# Experiment: chemical genetic growth profiling, strain panel (AID 1159580);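 note: tested at 20 µM; growth read once vehicle control cultures reached saturation at 30 °C; 1 = growth at the plate median or of vehicle wells; lower values mean less growth of the strain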
# Conditions: S. cerevisiae deletion strains, growth OD
compound,measurement,setting,value
C[C@]12CCC(=O)C=C1CCc1ccc(O)cc12,normalized growth,"locus YBR021W, strain FUR4, active compounds read low",1.03
same,normalized growth,"locus YBR229C, strain ROT2, active compounds read low",1
same,normalized growth,"locus YCL029C, strain bik1, active compounds read low",0.992
same,normalized growth,"locus YDL035C, strain GPR1, active compounds read low",1.04
same,normalized growth,"locus YDL074C, strain BRE1, active compounds read low",1.04
same,normalized growth,"locus YDL101C, strain DUN1, active compounds read low",1.01
same,normalized growth,"locus YDL134C, strain PPH21, active compounds read low",1
same,normalized growth,"locus YDL185W, strain tfp1, active compounds read low",0.992
same,normalized growth,"locus YDL192W, strain arf1, active compounds read low",0.998
same,normalized growth,"locus YDR101C, strain arx1, active compounds read low",0.984
same,normalized growth,"locus YDR150W, strain NUM1, active compounds read low",1
same,normalized growth,"locus YDR162C, strain NBP2, active compounds read low",1.01
same,normalized growth,"locus YDR318W, strain mcm21, active compounds read low",0.986
same,normalized growth,"locus YDR388W, active compounds read low",0.991
same,normalized growth,"locus YDR502C, strain sam2, active compounds read low",0.968
same,normalized growth,"locus YEL061C, strain CIN8, active compounds read low",1
same,normalized growth,"locus YER110C, active compounds read low",0.982
same,normalized growth,"locus YER155C, strain BEM2, active compounds read low",0.996
same,normalized growth,"locus YER167W, strain BCK2, active compounds read low",1.02
same,normalized growth,"locus YGL078C, strain dbp3, active compounds read low",0.995
same,normalized growth,"locus YGL086W, strain mad1, active compounds read low",0.982
same,normalized growth,"locus YGL248W, strain PDE1, active compounds read low",0.996
same,normalized growth,"locus YGR078C, strain PAC10, active compounds read low",0.998
same,normalized growth,"locus YGR135W, strain pre9, active compounds read low",0.973
same,normalized growth,"locus YGR252W, strain gcn5, active compounds read low",0.961
same,normalized growth,"locus YHR030C, strain SLT2, active compounds read low",1.01
same,normalized growth,"locus YHR079C, strain IRE1 (second series), active compounds read low",0.989
same,normalized growth,"locus YHR094C, strain hxt1, active compounds read low",0.993
same,normalized growth,"locus YHR129C, strain ARP1, active compounds read low",1
same,normalized growth,"locus YHR200W, strain rpn10, active compounds read low",0.989
same,normalized growth,"locus YIL066C, strain RNR3, active compounds read low",1.02
same,normalized growth,"locus YIL073C, strain SPO22, active compounds read low",1.04
same,normalized growth,"locus YIL125W, strain kgd1, active compounds read low",0.987
same,normalized growth,"locus YIR030C, strain dcg1, active compounds read low",1.01
same,normalized growth,"locus YJL095W, strain BCK1, active compounds read low",1
same,normalized growth,"locus YJL134W, strain LCB3, active compounds read low",1.01
same,normalized growth,"locus YJL168C, strain set2, active compounds read low",0.987
same,normalized growth,"locus YJL187C, strain SWE1 (second series), active compounds read low",1
same,normalized growth,"locus YJR043C, strain POL32, active compounds read low",1.01
same,normalized growth,"locus YKL009W, strain mrt4, active compounds read low",1.03
same,normalized growth,"locus YKL068W, active compounds read low",0.991
same,normalized growth,"locus YKL085W, strain MDH1 (second series), active compounds read low",0.999
same,normalized growth,"locus YKL085W, strain MDH1, active compounds read low",0.999
same,normalized growth,"locus YKL190W, strain CNB1, active compounds read low",1.01
same,normalized growth,"locus YKR001C, strain vps1, active compounds read low",0.977
same,normalized growth,"locus YLR039C, strain RIC1, active compounds read low",1.06
same,normalized growth,"locus YLR058C, strain SHM2, active compounds read low",1.02
same,normalized growth,"locus YLR102C, strain apc9, active compounds read low",0.994
same,normalized growth,"locus YLR262C, strain YPT6, active compounds read low",1.07
same,normalized growth,"locus YLR268W, strain sec22, active compounds read low",0.98
same,normalized growth,"locus YLR342W, strain FKS1 (second series), active compounds read low",0.997
same,normalized growth,"locus YLR371W, strain rom2, active compounds read low",0.994
same,normalized growth,"locus YLR418C, strain cdc73, active compounds read low",0.982
same,normalized growth,"locus YML016C, strain PPZ1, active compounds read low",1.01
same,normalized growth,"locus YML032C, strain rad52, active compounds read low",0.982
same,normalized growth,"locus YML124C, strain tub3, active compounds read low",0.979
same,normalized growth,"locus YMR078C, strain ctf18, active compounds read low",0.987
same,normalized growth,"locus YMR223W, strain ubp8, active compounds read low",0.988
same,normalized growth,"locus YMR307W, strain GAS1, active compounds read low",1.04
same,normalized growth,"locus YNL067W, strain RPL9B, active compounds read low",0.999
same,normalized growth,"locus YNL233W, strain BNI4, active compounds read low",0.99
same,normalized growth,"locus YNL250W, strain rad50, active compounds read low",1.01
same,normalized growth,"locus YNL271C, strain bni1, active compounds read low",0.982
same,normalized growth,"locus YNL298W, strain CLA4, active compounds read low",0.987
same,normalized growth,"locus YNL307C, strain MCK1, active compounds read low",0.983
same,normalized growth,"locus YNR052C, strain pop2, active compounds read low",0.982
same,normalized growth,"locus YOL012C, strain htz1",1.09
same,normalized growth,"locus YOL147C, strain pex11, active compounds read low",0.994
same,normalized growth,"locus YOR061W, strain CKA2, active compounds read low",1.03
same,normalized growth,"locus YOR069W, strain VPS5, active compounds read low",1.01
same,normalized growth,"locus YOR136W, strain idh2, active compounds read low",0.97
same,normalized growth,"locus YOR144C, strain elg1, active compounds read low",0.985
same,normalized growth,"locus YOR184W, strain ser1, active compounds read low",1.03
same,normalized growth,"locus YOR316C, strain cot1, active compounds read low",0.99
same,normalized growth,"locus YPL241C, strain CIN2, active compounds read low",1
same,normalized growth,"locus YPR119W, strain clb2, active compounds read low",0.986
same,normalized growth,"locus YPR141C, strain kar3, active compounds read low",0.994
same,normalized growth,"locus YPR163C, strain tif3, active compounds read low",0.984
same,normalized growth,"locus YPR167C, strain met16, active compounds read low",0.987
same,normalized growth,"strain wtn01, active compounds read low",0.992
CC12CCC(=O)C=C1CCc1ccccc12 (configuration not stated),normalized growth,"locus YAL021C, strain ccr4, active compounds read low",0.992
same,normalized growth,"locus YAL026C, strain drs2, active compounds read low",0.985
same,normalized growth,"locus YAL030W, strain snc1, active compounds read low",0.984
same,normalized growth,"locus YBL061C, strain skt5, active compounds read low",0.981
same,normalized growth,"locus YBR009C, strain hhf1, active compounds read low",0.985
same,normalized growth,"locus YBR023C, strain chs3, active compounds read low",0.979
same,normalized growth,"locus YBR171W, strain sec66, active compounds read low",0.972
same,normalized growth,"locus YBR231C, strain swc5, active compounds read low",0.985
same,normalized growth,"locus YBR279W, strain paf1, active compounds read low",0.985
same,normalized growth,"locus YCL011C, strain gbp2, active compounds read low",0.997
same,normalized growth,"locus YCL016C, strain dcc1, active compounds read low",0.978
same,normalized growth,"locus YCL061C, strain MRC1, active compounds read low",0.977
same,normalized growth,"locus YCL069W, strain vba3, active compounds read low",0.986
same,normalized growth,"locus YCR088W, strain abp1, active compounds read low",0.966
same,normalized growth,"locus YDL005C, strain med2, active compounds read low",0.985
same,normalized growth,"locus YDL040C, strain nat1, active compounds read low",0.967
same,normalized growth,"locus YDR001C, strain nth1, active compounds read low",0.967
same,normalized growth,"locus YDR069C, strain doa4, active compounds read low",0.984
same,normalized growth,"locus YDR137W, strain rgp1, active compounds read low",1.05
same,normalized growth,"locus YDR159W, strain sac3, active compounds read low",0.955
same,normalized growth,"locus YDR195W, strain ref2",0.947
same,normalized growth,"locus YDR297W, strain sur2, active compounds read low",0.978
same,normalized growth,"locus YDR334W, strain swr1, active compounds read low",0.959
same,normalized growth,"locus YDR335W, strain msn5, active compounds read low",0.978
same,normalized growth,"locus YDR392W, strain spt3, active compounds read low",0.825
same,normalized growth,"locus YEL003W, strain gim4, active compounds read low",0.981
same,normalized growth,"locus YEL037C, strain rad23, active compounds read low",0.972
same,normalized growth,"locus YEL061C, strain CIN8 (second series), active compounds read low",0.966
same,normalized growth,"locus YER015W, strain faa2, active compounds read low",0.986
same,normalized growth,"locus YER016W, strain bim1, active compounds read low",0.972
same,normalized growth,"locus YER111C, strain swi4, active compounds read low",0.972
same,normalized growth,"locus YER155C, strain BEM2 (second series), active compounds read low",0.849 (active)
same,normalized growth,"locus YFR010W, strain ubp6, active compounds read low",0.99
same,normalized growth,"locus YGL167C, strain pmr1, active compounds read low",0.97
same,normalized growth,"locus YGL173C, strain kem1, active compounds read low",0.985
same,normalized growth,"locus YGL227W, strain vid30, active compounds read low",0.979
same,normalized growth,"locus YGL240W, strain doc1, active compounds read low",0.925
same,normalized growth,"locus YGL253W, strain hxk2, active compounds read low",0.98
same,normalized growth,"locus YHR013C, strain ard1, active compounds read low",0.941
same,normalized growth,"locus YHR027C, strain rpn1, active compounds read low",0.994
same,normalized growth,"locus YHR142W, strain chs7, active compounds read low",0.978
same,normalized growth,"locus YJL092W, strain hpr5, active compounds read low",0.974
same,normalized growth,"locus YJL095W, strain BCK1 (second series), active compounds read low",0.994
same,normalized growth,"locus YJL115W, strain asf1, active compounds read low",0.977
same,normalized growth,"locus YJL129C, strain trk1, active compounds read low",0.964
same,normalized growth,"locus YJL154C, strain vps35, active compounds read low",0.972
same,normalized growth,"locus YJL164C, strain tpk1, active compounds read low",0.984
same,normalized growth,"locus YJL166W, strain qcr8, active compounds read low",0.977
same,normalized growth,"locus YJL187C, strain SWE1, active compounds read low",0.982
same,normalized growth,"locus YKL160W, strain elf1, active compounds read low",1
same,normalized growth,"locus YKR026C, strain gcn3, active compounds read low",0.951
same,normalized growth,"locus YKR091W, strain srl3, active compounds read low",0.971
same,normalized growth,"locus YLL001W, strain dnm1, active compounds read low",0.968
same,normalized growth,"locus YLL026W, active compounds read low",0.979
same,normalized growth,"locus YLL041C, strain sdh2, active compounds read low",0.973
same,normalized growth,"locus YLR027C, strain aat2, active compounds read low",0.99
same,normalized growth,"locus YLR221C, strain rsa3, active compounds read low",1.01
same,normalized growth,"locus YLR258W, strain gsy2, active compounds read low",0.992
same,normalized growth,"locus YLR262C, strain YPT6 (second series), active compounds read low",1.07
same,normalized growth,"locus YLR320W, strain mms22, active compounds read low",0.973
same,normalized growth,"locus YLR342W, strain FKS1, active compounds read low",0.977
same,normalized growth,"locus YLR357W, strain rsc2, active compounds read low",0.844 (active)
same,normalized growth,"locus YLR370C, strain arc18, active compounds read low",0.984
same,normalized growth,"locus YLR384C, strain iki3, active compounds read low",0.972
same,normalized growth,"locus YML120C, strain ndi1, active compounds read low",0.984
same,normalized growth,"locus YMR058W, strain fet3, active compounds read low",0.982
same,normalized growth,"locus YMR125W, strain sto1, active compounds read low",0.969
same,normalized growth,"locus YMR129W, active compounds read low",0.983
same,normalized growth,"locus YMR205C, strain PFK2, active compounds read low",0.985
same,normalized growth,"locus YMR231W, strain pep5, active compounds read low",0.977
same,normalized growth,"locus YNL071W, strain lat1, active compounds read low",0.978
same,normalized growth,"locus YNL209W, strain ssb2, active compounds read low",0.989
same,normalized growth,"locus YNL248C, strain rpa49, active compounds read low",0.951
same,normalized growth,"locus YNL322C, strain KRE1 (second series), active compounds read low",0.962
same,normalized growth,"locus YNR049C, strain mso1, active compounds read low",0.98
same,normalized growth,"locus YOR001W, strain rrp6, active compounds read low",0.994
same,normalized growth,"locus YOR070C, strain gyp1, active compounds read low",0.992
same,normalized growth,"locus YOR080W, strain dia2, active compounds read low",0.974
same,normalized growth,"locus YOR083W, strain WHI5, active compounds read low",1
same,normalized growth,"locus YOR106W, strain vam3, active compounds read low",1
same,normalized growth,"locus YOR265W, strain rbl2, active compounds read low",0.984
same,normalized growth,"locus YOR270C, strain vph1, active compounds read low",0.931
same,normalized growth,"locus YOR290C, strain snf2, active compounds read low",0.933
same,normalized growth,"locus YPL051W, strain arl3, active compounds read low",0.994
same,normalized growth,"locus YPL078C, strain atp4, active compounds read low",0.977
same,normalized growth,"locus YPL106C, strain sse1, active compounds read low",0.973
same,normalized growth,"locus YPL240C, strain hsp82, active compounds read low",0.985
